From PubChem BioAssay (NCI)
The panel holds about 83,000 compounds, 20% with a hit somewhere; the sample as a whole holds those more often.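 Results are percent growth after 48 hours of single-concentration exposure. 100 means growth as in untreated cells, lower positive values show inhibition; negative values down to -100 show cell death.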 A number with no mark means an inactive call. Calls of active or inactive are those of the source. The calls were made as follows: active = growth percent below 10; inactive = the rest.

Assays:
Assay in all cases: NCI-60 one-dose screen, 48 h (100 = growth as untreated, 0 = no growth, -100 = all killed)
Conditions in all cases: 10 µM unless noted
SR leukemia = test system: SR leukemia
RPMI-8226 leukemia = test system: RPMI-8226 leukemia
OVCAR-8 ovarian = test system: OVCAR-8 ovarian
OVCAR-5 ovarian = test system: OVCAR-5 ovarian
OVCAR-4 ovarian = test system: OVCAR-4 ovarian
SK-OV-3 ovarian = test system: SK-OV-3 ovarian
IGROV1 ovarian = test system: IGROV1 ovarian
OVCAR-3 ovarian = test system: OVCAR-3 ovarian
HS 578T breast = test system: HS 578T breast
NCI/ADR-RES ovarian = test system: NCI/ADR-RES ovarian

SMILES	growth (SR leukemia)	growth (RPMI-8226 leukemia)	growth (OVCAR-8 ovarian)	growth (OVCAR-5 ovarian)	growth (OVCAR-4 ovarian)	growth (SK-OV-3 ovarian)	growth (IGROV1 ovarian)	growth (OVCAR-3 ovarian)	growth (HS 578T breast)	growth (NCI/ADR-RES ovarian)
CN(CCn1sc(=O)n(Cc2ccccc2)c1=O)Cc1ccc2c(Cl)cc(Cl)c(O)c2n1	39.2%	45%	32.7%	61.4%	59.3%	65.4%	37.3%	18.9%	68.1%	6.83% (active)
CCCC(=O)NC(c1ccc2c(c1)OCO2)c1ccc2cccnc2c1O (stereo not given)	-16.1% (active)	13.1%	9.28% (active)	34.2%	14.5%	14.8%	5.54% (active)	36.9%	58.6%	3.18% (active)
C/C(Nc1ccc(Cl)c(Cl)c1)=C1\CCOC1=O	83.6%	61.3%	102%	87.5%	72.4%	121%	83.8%	100%	98%	86.7%
COc1cc2c(c(OC)c1OC)-c1ccc(OC)c(=O)cc1[C@@H](NC(=O)CCl)CC2	36.3%	20.3%	8.53% (active)	22.4%	42.7%	15.5%	14.1%	8.93% (active)	63.4%	-39.4% (active)
O=C(CSc1nc2sc3c(c2c(=O)n1-c1ccccc1)CCCCC3)N/N=C/c1ccc(F)cc1	11.3%	66%	-17.9% (active)	41.8%	-47.4% (active)	73.4%	62.1%	-33.8% (active)	-13.9% (active)	22.9%
Cc1c(-n2nnc(-c3nc4ccccc4s3)c2N)c(=O)n(-c2ccccc2)n1C	103%	105%	102%	92.8%	105%	97.8%	90.5%	107%	100%	92.5%
Oc1ccc(CCn2c(O)c(/C=C3\CN=c4ccccc4=N3)sc2=S)cc1	20.9%	33.8%	86.8%	95.6%	80.5%	79.5%	39.9%	44.7%	68.5%	65.7%
COC(=O)/C(CCC=C(C)C)=C1\[C@@H](OC(C)=O)C[C@@]2(C)[C@H]1C[C@@H](O)[C@H]1[C@@]3(C)CC[C@H](NCCN)[C@@H](C)[C@@H]3CC[C@@]12C	-17.8% (active)	70%	86.3%	104%	90.2%	93.6%	86.6%	83.8%	77.9%	93.4%
COc1ccc(-c2csc(NC(=O)CSc3nc(-c4ccccc4)cc(=O)[nH]3)n2)cc1	61.1%	41.8%	70.8%	94.3%	54.2%	91%	71.6%	72%	84.6%	51.3%
COC(=O)c1c2c(c(C)[n+]([O-])c1C)C(=O)C=C(NCc1ccc(OC)cc1)C2=O	-0.642% (active)	-16.5% (active)	1.17% (active)	-54.6% (active)	-98.5% (active)	8.27% (active)	-61.5% (active)	-40.5% (active)	-10.2% (active)	-7.81% (active)
CCN(CC)CCCN1C(=O)c2c(c(C)c3c(oc4cc(O)ccc43)c2C)C1=O	8.28% (active)	-30% (active)	-39.4% (active)	-77.2% (active)	-50.2% (active)	105%	-74.5% (active)	118%	101%	-40.4% (active)
N#Cc1cnc(NCCc2ccncc2)nc1-n1cnc2ccccc21	35.4%	65.3%	54%	66.9%	74.2%	25.5%	29.1%	76.7%	72.1%	64.9%
OCCCC1CCN(C(Cc2ccccc2)c2ccccc2)CC1 (stereo not given)	120%	98.3%	98.5%	60.2%	92.3%	84.9%	96.8%	89.2%	101%	93.9%
N#CCSc1nnc2n(Cc3ccccc3)c(=O)c3c4c(sc3n12)CCCC4	94.8%	-61.3% (active)	95.1%	92.2%	101%	107%	74.2%	98.5%	95.3%	91%
CC1(C)CC[C@]2(c3nnc(-c4ccncc4)o3)CC[C@H]3C(=CC[C@H]4[C@@]3(C)CC[C@H]3C(C)(C)C(=O)CC[C@]43C)[C@@H]2C1	17%	19.2%	86.9%	96.1%	70.1%	82.9%	71.9%	45%	82.4%	82%
O=C(N/N=C/c1ccc(F)cc1)c1ccc(C(F)(F)F)nc1Nc1cccc(C(F)(F)F)c1	-30.5% (active)	-49.8% (active)	9.33% (active)	-7.78% (active)	-6.96% (active)	-7.48% (active)	-19.6% (active)	-7.4% (active)	-5.72% (active)	-22.9% (active)
CS(=O)(=O)Nc1cc(-c2ccc3ncnc(Nc4ccc5c(cnn5Cc5ccccn5)c4)c3c2)cnc1Cl	58.3%	68.8%	90.3%	68.5%	91.5%	89.7%	38.1%	44.1%	25.4%	93.3%
N#C/C(=C\c1ccc(-c2ccc(Cl)cc2)o1)C(=O)Nc1ncc(Cc2ccc(Cl)cc2)s1	8.8% (active)	85.2%	8.41% (active)	29.7%	-56.9% (active)	58.9%	28.3%	-49.8% (active)	25.6%	26.2%
CCCCNC(=O)Oc1ccc(/C(=C(/CC)Cc2ccccc2)c2ccc(OCCN3CCCCCC3)cc2)cc1	-24.6% (active)	-27.6% (active)	14%	73.6%	32.9%	82.7%	42.3%	72.2%	56.6%	53.8%
CC(C)NC1CCC(Nc2ccnc3cc(Cl)ccc23)CC1 (stereo not given)	84%	76%	91.7%	104%	79.5%	93%	109%	109%	96.6%	108%
CN(C)c1ccc(Nc2cc(-c3cccc(OC(F)(F)F)c3)nc3ccc(N4CCCC4)cc23)cc1	-14.6% (active)	-33% (active)	-26.6% (active)	100%	-73.8% (active)	98.6%	-17.9% (active)	-49.7% (active)	-1.71% (active)	-30.2% (active)
